Screening data from PubChem.
Only some compounds are listed: those with a hit (about 0.86% of all), similar ones and a draw of the others.
TLR9-MyD88 inh = inhibitors of human TLR9-MyD88 binding; 340,000 tested, 0.21% active; inhibition, % at 4.98 µM; CHO BLA complementation TLR9-MyD88, CCF4 FRET ratio; Q9NR96+Q99836;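 active = inhibition above the mean over all tested compounds plus 3 SD, cut at about 21% in these data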
NOD2 RIPK2 PPI = blocks binding of human NOD2 to RIPK2 | O43353 | CHO BLA complementation NOD2-RIPK2, CCF4 ratio | inhibition, % at 4.98 µM | 360,000 tested, 0.38% active; in the data active = inhibition above about 21%
IDE inh = inhibitors of human insulin-degrading enzyme in cells. inhibition, % at 5.59 µM. 320,000 tested, 0.41% active. AID 434962. HEK cells, FAbetaB cleavage, fluorescence polarization;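 active = percent inhibition above the average of all tested compounds plus 3 SD, set per screening campaign, cut at about 16% in these data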;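 also: IDE supplied by intact live HEK cells; FP after avidin binding of uncleaved biotin substrate so inhibition keeps polarization high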
TLR4-MyD88 BLA = TLR4-MyD88 interaction inhibition in cells. 200,000 tested, 0.18% active. HeLa CL3-4 TLR4/MyD88 BLA complementation, FRET ratio. inhibition, % at 8.4 µM. AID 861. O00206+Q99836; in the data active = inhibition above about 25%
IDE cell activ = boosts human insulin-degrading enzyme activity in HEK cells; FAbeta-B cleavage, fluorescence polarization; 0% vehicle, 100% cell-free pure enzyme wells; activation, % at 5.96 µM; 340,000 tested, 0.073% active; AID 493087;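 active = activation above the mean of all tested compounds plus 3 SD, set per screening campaign, cut at about 17% in these data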
IDE inh confirm = cellular human IDE inhibition, confirmation; shares compounds with IDE inh; HEK cells, FAbetaB cleavage, fluorescence polarization; inhibition, % at 5.59 µM; 1,200 tested, 51% active;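 active = mean inhibition across triplicate wells above the cutoff set by the earlier primary insulin-degrading enzyme screen, cut at about 16% in these data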
HEK cytotox = HEK cell cytotoxicity, counter-screen for IDE inhibitors | shares compounds with IDE inh | HEK293 cytotoxicity, ATP luminescence | inhibition, % at 5.59 µM | 1,200 tested, 28% active | AID 449730; in the data active = inhibition above about 22%
FP fluor counter = counter-screen for IDE inhibitors: fluorescent artifacts. shares compounds with IDE inh. FP counterscreen for fluorescent artifacts, IDE probe project. IC50, µM. 30 tested, under 10 active; call rule not given here
Numbers stand for hits; 0 = inactive; - = not tested or not shown.

SMILES | TLR9-MyD88 inh | NOD2 RIPK2 PPI | IDE inh | TLR4-MyD88 BLA | IDE cell activ | IDE inh confirm | HEK cytotox | others
CCOC(=O)c1sc(Nc2nc3c(OC)cccc3s2)nc1C | 0 | 0 | 17 | 0 | 0 | 0 | 0
CC(=O)c1ccc(N2CCN(C(=O)/C=C/c3ccc(S(=O)(=O)N4CCOCC4)cc3)CC2)cc1 | 0 | 0 | 0 | 0 | 0 | - | -
CCN(CC)C(=O)Cn1cc(C(=O)C(=O)N2CC=C(c3ccccc3)CC2)c2ccccc21 | 0 | 0 | 18.9 | 0 | 0 | 20.6 | 0
CC1(c2ccccc2)CC(C)(C)n2c(O)c(C3=NC(=S)NC3=O)c3cccc1c32 (stereo not drawn) | 0 | 0 | 0 | - | 0 | - | -
COc1ccc(C2NN=C(c3ccc(C)cc3)S2)cc1 (stereo not drawn) | 0 | 0 | 0 | - | 0 | - | -
Cc1ccc(NC(=O)CSc2nnc(CN3CCOCC3)n2C)cc1C | 0 | 0 | 19.0 | 0 | 0 | 18.4 | 0
N#CC1=C(S)N=C(N)C(c2nc(-c3ccccc3)cs2)C12CCCC2 (stereo not drawn) | 0 | 0 | 20 | 0 | 0 | 0 | 0
CCCCNC(=O)c1cc2cccc([N+](=O)[O-])c2[nH]1 | 0 | 0 | 0 | - | 0 | - | -
CC1(Oc2ccc(Cl)cc2)CCN(Cc2ccc(-c3ccccn3)cc2)C1 (stereo not drawn) | - | 0 | - | - | - | - | -
COc1ccc(OC)c(CN2CCC(N3CCC(C(=O)NC4CC4)CC3)CC2)c1 | 0 | 0 | 0 | - | 0 | - | -
Cc1ccc(S(=O)(=O)N2CCOCC2)cc1C(=O)Nc1ccncc1 | 0 | 0 | 0 | - | 0 | - | -
CCOC(=O)C1=C(CSc2nc(CC)c(C)cc2C#N)OC(N)=C(C#N)C1c1ccc(OC)cc1 (stereo not drawn) | 0 | 0 | 22 | 0 | 0 | 0 | 0
COc1cc(/C=C(/C#N)C(=O)NC(C)c2ccccc2)cc(OC)c1O (stereo not drawn) | 0 | 0 | 75 | - | 0 | 79 | 0
CC(C)CCNc1ncnc2c1cnn2Cc1ccccc1Cl | 0 | 0 | 21.3 | - | 0 | 0 | 0
Cc1ccn2cc(CCNC(=O)CC3CCCCC3)nc2c1 | 0 | 0 | 0 | 0 | 0 | - | -
Nc1nc2n(n1)C(c1cccs1)CC(c1ccc(Br)cc1)N2 (stereo not drawn) | 0 | 0 | 0 | 0 | 0 | - | -
CCN(CC)c1ccc(/C=C2/C(=O)c3ccc(C(=O)O)cc3C2=O)cc1 | 0 | 0 | 138.4 | 0 | 0 | 26.1 | 0
CN(C)c1ccc(/C=C(\C#N)C(=O)OCC(=O)N(C)C2CCS(=O)(=O)C2)cc1 (stereo not drawn) | 0 | 0 | 16.5 | - | 0 | 0 | 0
O=c1c(Cl)c(NCc2ccccc2Cl)cnn1C12CC3CC(CC(C3)C1)C2 | 0 | 0 | 34 | 0 | 0 | 19 | 40
COc1ccc(S(=O)(=O)c2c(N)n(Cc3ccco3)c3nc4ccccc4nc23)cc1 | 0 | 0 | 23.0 | 0 | 0 | 0 | 0
Cc1ccc(NS(=O)(=O)c2ccc(OCC(=O)NCc3ccco3)cc2)cc1 | 0 | 0 | 0 | 0 | 0 | - | -
CCOC(=O)/C(C#N)=C/C=C1\C=Cc2ccccc2N1CC | 0 | 0 | 0 | 0 | 0 | - | -
CC(=O)Oc1ccc(C(c2ccc(OC(C)=O)cc2)c2ccccn2)cc1 | 0 | 0 | 0 | 0 | 0 | - | -
Cc1c(C)c2c(OCC(=O)NCc3ccncc3)cc3c(c2oc1=O)CCC(C)(C)O3 | 0 | 0 | 0 | - | 0 | - | -
COc1ccc(N2CCN(C(=O)CSc3nnc(-c4cccnc4)n3-c3ccc(F)cc3)CC2)cc1 | 0 | 0 | 0 | 0 | 0 | - | -
SMILES | TLR9-MyD88 inh | NOD2 RIPK2 PPI | IDE inh | TLR4-MyD88 BLA | IDE cell activ | IDE inh confirm | HEK cytotox | others
O=C(Nc1nc(-c2ccc(S(=O)(=O)N3CCOCC3)cc2)cs1)c1ccccc1 | 0 | 0 | 22.5 | 0 | 0 | 0 | 71.5
O=C(CSc1nnc(-c2cccnc2)n1-c1ccccc1)N1CCN(c2ccc(F)cc2)CC1 | 0 | 0 | 21 | 0 | 0 | 0 | 0
CCOc1cc(/C=C(/C#N)C(=O)Nc2ccc(O)cc2)cc(Br)c1O | 0 | 0 | 37.5 | 0 | 0 | 75.3 | 57.3
COc1ccc(C2=CC(=O)C[C@H](c3ccc(Cl)cc3)C2)cn1 | 0 | 0 | 0 | - | 0 | - | -
Oc1ccc(Cl)cc1C=Nc1ccc2c3c(cccc13)CC2 | 0 | 0 | 42.2 | 0 | 0 | 0 | 0
COc1ccc(C(=O)N2CCN(C(=O)C3COc4ccccc4O3)CC2)cc1OC (stereo not drawn) | 0 | 0 | 17 | - | 0 | 16 | 0 | FP fluor counter=0
COC(=O)c1cc(Sc2cccc(Cl)c2Cl)ccn1 | 0 | 0 | 19 | 0 | 0 | 0 | 0
CS(=O)(=O)c1cccc(C(=O)Nc2ccc(-c3nc4ccccc4[nH]3)cc2)c1 | 0 | 0 | 28 | - | 0 | 0 | 36
O=C(O)c1ccccc1Nc1ccccc1C(=O)O | 0 | 0 | 0 | 0 | 0 | - | -
O=C(NCc1ccc(Cl)cc1)C1C2C=CC3(CN(Cc4cccnc4)C(=O)C13)O2 (stereo not drawn) | 0 | 0 | 0 | 0 | 0 | - | -
CC1(C)CC(=O)C/C(=N/NC(=O)c2ccc(-c3ccccc3)cc2)C1 | 0 | 0 | 18 | 0 | 0 | 0 | 0
Nc1c(Cl)cnn(-c2ccccc2)c1=O | - | 0 | 0 | - | - | - | -
Cc1cc(=O)oc2cc(OCC(=O)NCCc3c[nH]c4ccc(F)cc34)ccc12 | 0 | 0 | 0 | - | 0 | - | -
Cc1ccc(C)c(Cn2c3ccccc3c3cnn(CC(=O)NCc4ccccn4)c(=O)c32)c1 | 0 | 0 | 0 | - | 0 | - | -
COC(=O)c1cc(NC(=O)CSc2nnc(CN3CCOCC3)n2C)ccc1Cl | 0 | 0 | 21 | 0 | 0 | 0 | 0
COc1ccc(-c2cc(=O)c3ccc(O)cc3o2)cc1OC | - | 0 | - | - | - | - | -
Cc1nnn(C23CC4CC(CC(CC(=O)Nc5ccc(C)c(Cl)c5)(C4)C2)C3)n1 | 0 | 0 | 0 | 0 | 0 | - | -
COc1ccccc1C(=O)Nc1ccccc1SC(=O)c1ccccc1OC | 0 | 0 | 42.8 | - | 0 | 0 | 29.5
CCN1CCN(C(=O)c2ccccc2N(Cc2ccccc2)S(=O)(=O)c2ccc(C)cc2)CC1 | 0 | 0 | 0 | 0 | 0 | - | -
Cc1onc(-c2ccccc2Cl)c1C(=O)N1CCN(c2ncccn2)CC1 | 0 | 0 | 0 | 0 | 0 | - | -
Cn1c(SCC(=O)NCCc2ccc(S(N)(=O)=O)cc2)nc2ccccc2c1=O | 0 | 0 | 41 | 0 | 0 | 0 | 0
Cc1ccc(S(=O)(=O)N[C@H](C(=O)N2CCC(C(=O)N[C@H](C(=O)O)c3ccccc3)CC2)C(C)C)cc1 | 0 | 0 | 0 | - | 0 | - | -
COc1cccc(C(=O)Nc2nc(-c3ccc(S(=O)(=O)N4CCOCC4)cc3)cs2)c1 | 0 | 0 | 40.0 | 0 | 0 | 0 | 58.4
COc1ccc(N2CCN(S(=O)(=O)c3ccc(OC)c(C(=O)N4CCOCC4)c3)CC2)cc1 | 0 | 0 | 0 | - | 0 | - | -
O=C(O)c1ccc(N/N=C/C=C/c2ccc([N+](=O)[O-])o2)cc1 | 0 | 0 | 49.9 | - | 0 | 72.6 | 0
CN(C)c1ccc(/C=C/C(=O)c2c(O)c3ccccc3oc2=O)cc1 | 0 | 0 | 25 | - | 0 | 36 | 0
